Laboratory results from PubChem BioAssay (NCI).
Values joined by “and” are separate entries in the source; they are usually repeats but may differ in a detail not shown here. Identical values can stand only once. The panel holds about 83,000 compounds, 20% with a hit somewhere; the sample as a whole holds those more often.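 Each cell line was grown in a 96-well plate and treated with one concentration of compound for 48 hours. Values below 10 were considered active.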 Active and inactive are the calls of the source.

The compounds below were run on MDA-MB-468 breast (assay: NCI-60 one-dose screen, 48 h (100 = growth as untreated, 0 = no growth, -100 = all killed)). Conditions: 10 µM unless noted.

Row | Compound | growth
1 | CCN(CC)CCOc1ccc(/C(=C(\C)c2ccc(F)c(OC)c2)c2ccc(Cl)cc2)cc1 | -15.7% (active)
2 | CCCCCCCCCCCCCCCCCC[n+]1ccc2c(C)c3c(c(C)c2c1)c1cc(O)ccc1n3CC | -18.3% (active)
3 | NS(=O)(=O)c1ccc(Nc2nc3n[nH]c(Nc4ccccc4)c3c(=O)[nH]2)cc1 | 108% (inactive)
4 | c1ccc(CP(Cc2ccccc2)c2ccccc2)cc1 | 98.6% (inactive)
5 | CO[C@]12C=C/C(=C(/C(=O)OCc3cccnc3)C(=O)CCCCCCCC[C@]3(OC)C=C/C(=C(/C(=O)OCc4cccnc4)C(=O)CCCCCCCC1)O3)O2 | -50.5% (active)
6 | COc1cccc(-c2nn(-c3ccccc3)cc2-c2ccnc(NCCCO)c2)c1 | 23.8% (inactive)
7 | O=S(=O)(NCCNc1cc(-c2cn(-c3ccccc3)nc2-c2ccccc2)ccn1)c1cccc2ccccc12 | 36.6% (inactive)
8 | COC(=O)/C=C1\S/C(=N\Nc2ccc([N+](=O)[O-])cc2[N+](=O)[O-])N(C2CCCCC2)C1=O | 45.1% (inactive)
9 | CN(C)CCCn1c2c(c3ccncc3c1=O)C(=O)c1ccccc1-2 | -16% (active)
10 | COCCN(C(=O)Cc1cccs1)C(C(=O)NCc1ccc(OC)cc1)c1ccc(C(C)C)cc1 (centres undefined) | 90.7% (inactive)
11 | N=C1/C(=C2\NC3C=CC=CC3S2)C(c2ccc(Cl)cc2)C2C(=O)N(c3ccccc3)C(=S)N12 (centres undefined) | 97.9% (inactive)
12 | Cc1ccc(S(=O)(=O)NCCCNc2nc(Nc3ccc(N4CCN(C)CC4)cc3)nc3ccsc23)cc1 | 12.3% (inactive)
13 | O=C(Nc1ccncc1)C(=O)c1cn(S(=O)(=O)c2ccc(Cl)cc2)c2ccccc12 | 19.7% (inactive)
14 | COc1cc(/C=C/c2cc(/C=C/c3ccc(O)c(OC)c3)n(C(=O)Nc3ccc(C)cc3C)n2)ccc1O | -30.3% (active)
15 | O=Cc1ccc(F)cc1 | 91% (inactive)
16 | C[C@]12CCC3c4ccc(O)cc4C[C@@H](CCCCCCCCCS(=O)CCCC(F)(F)C(F)(F)F)C3C1CC[C@@H]2O (some centres undefined) | 88% (inactive)
17 | C[C@@H](Oc1cc(-n2cnc3ccc(CN4CCN(C)CC4)cc32)sc1C(N)=O)c1ccccc1C(F)(F)F | 6.59% (active)
18 | CC(=O)c1nn(-c2ccc(C)cc2)cc1C(=O)c1cc2c(ccc3ccccc32)oc1=O | 118% (inactive)
19 | CC1=CC(=O)N(c2cccc3c(N4C(=O)C=C(C)C4=O)cccc23)C1=O | 23.6% (inactive)
20 | NC(=NCCCOc1ccc(Cl)cc1)Nc1ccc(C(F)(F)F)cc1 | -8.47% (active)

Row | Compound | growth
21 | Nc1nc2ccc(-c3nc4ccc5[nH]ncc5c4c4c3CCC4)cc2s1 | -5.96% (active)
22 | c1csc(-c2[nH]nc3c2CCc2ccccc2-3)c1 | -18.7% (active)
23 | [2H]C1([2H])CCN(C(=O)C2CC2)c2cc(NS(=O)(=O)c3ccc(-c4cccc(C(N)=O)c4)cc3)ccc21 | -5.25% (active)
24 | NC1[C@H](c2c[nH]c3ccccc23)c2c([nH]c3ccccc23)[C@H]1c1c[nH]c2ccccc12 (some centres undefined) | 106% (inactive)
25 | Cc1nccc2c3ccc(OCc4cn(-c5ccc(Br)cc5)nn4)cc3n(CCCc3ccccc3)c12 | 108% (inactive)
26 | CCN(CC)CCN(CCN(CC)CC)c1ccccc1 | 92% (inactive)
27 | CCCCCCCCCCCCCCCCOP(=O)([O-])OCC[N+](C)(C)C | -24% (active)
28 | CCN(CC)C(=S)SC(SC(=S)N(CC)CC)C(=O)c1nnn(-c2ccc([N+](=O)[O-])cc2)c1C | 102% (inactive)
29 | COc1c(Cl)cc(Cl)c2ccc(C=C3C(=O)N(C)C(=O)N(C)C3=O)nc12 | 107% (inactive)
30 | CC(=O)N1N=C(c2ccc(Nc3ccnc4cc(Cl)ccc34)cc2)CC1c1ccc(Cl)cc1 (centres undefined) | 24.3% (inactive)
31 | Cc1ccc2c(n1)C(=O)C(Br)=C(C1CCCC1)C2=O | 95.2% (inactive)
32 | O=C1NC(=O)C(Cc2ccc(OCc3ccc(-c4ccc(Cl)cc4Cl)cc3)cc2)S1 (centres undefined) | 14.3% (inactive)
33 | CC(=O)CSC(C)=O | 99.1% (inactive)
34 | Cc1nonc1-c1ccc2c(c1)OCO2 | 111% (inactive) and 93.8% (inactive)
35 | C=C(OC(C)=O)c1ccccc1 | 103% (inactive)
36 | CCc1c2c(nc3ccc(OC(=O)NCc4ccc(B5OC(C)(C)C(C)(C)O5)cc4)cc13)-c1cc3c(c(=O)n1C2)COC(=O)[C@]3(O)CC | -33.9% (active)
37 | CC1=C(/C=C/C(C)=C/C=C(C(=O)O)\C(C)=C\C(=O)O)C(C)(C)CCC1 | 109% (inactive)
38 | N#Cc1c(NC(=O)c2cccc(C(F)(F)F)c2F)sc2c1CCC(=O)C2 | -32% (active)
39 | N=C(N)c1nn(C2OC(CO)C(O)C2O)c2nc[nH]c(=O)c12 (centres undefined) | -59% (active)
